Reference: the supplement of paper PMC7156485
± gives the standard deviation of the averaged measurements.

Key:
Conditions in all cases: concentration: 10 µM; 24 h
HCC1569 [1] = assay: cell number relative to DMSO (% of DMSO); higher = more cells (less growth inhibition / toxicity)
How it was run: (§1)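 Treatment: HCC1569 and TDF cells, 800 per well in 384-well plates with RPMI and 10% FBS, were given compounds at 10 µM for 24 h at 37 °C, in triplicate. Readout: after 3.7% formaldehyde fixation, cells were stained with a rabbit anti-H1.0 antibody, an AlexaFluor 647 secondary and DAPI. Reported values are H1.0 nuclear intensity or cell number as percent of the plate control, taken as the median of replicates, with positional smoothing for HCC1569.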

TDF [2] = assay: as above
How it was run: as §1

TDF [3] = assay: H1.0 immunofluorescence intensity relative to DMSO (% of DMSO); higher = stronger H1.0 induction, active = 120 or more
How it was run: as §1

HCC1569 [4] = assay: H1.0 immunofluorescence intensity relative to DMSO (% of DMSO); higher = stronger H1.0 induction, active = 140 or more
How it was run: as §1
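Wherever H1.0 immunofluorescence intensity relative to DMSO is given: TDF is a line of transformed human dermal fibroblasts of mesenchymal origin.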
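Wherever cell number relative to DMSO is given: TDF denotes transformed human dermal fibroblasts of mesenchymal origin.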

Structure (SMILES)	cell number (HCC1569 [1])	cell number (TDF [2])	H1.0 immunofluorescence intensity (TDF [3])	H1.0 immunofluorescence intensity (HCC1569 [4])
CC1(COc2ccc(CC3SC(=O)NC3=O)cc2)CCCCC1 (stereo unspecified) [Ciglitazone]	99.8	91.8	102 (inactive)	96.6 (inactive)
COC(=O)C1=C(C)NC(C)=C(C(=O)OCCCN2CCC(c3ccccc3)(c3ccccc3)CC2)C1c1cccc([N+](=O)[O-])c1 (stereo unspecified) [Niguldipine]	88.2	99	98.5 (inactive)	126 (inactive)
CCN(CC)CCNC(=O)c1ccc(N)cc1.Cl [Procainamide hydrochloride]	98.7	110	88.6 (inactive)	99.1 (inactive)
C=CC(C)(O)CCC1C(C)(O)CCC2C(C)(C)CCCC21C (stereo unspecified) [Sclareol]	105	90.1	105 (inactive)	94.7 (inactive)
O=C(c1ccc(Cl)c(S(=O)(=O)NCC2CCCO2)c1)N1CCN(c2ncccn2)CC1 (stereo unspecified) [Adenosine Kinase Inhibitor]	86.3	103	89.5 (inactive)	116 (inactive)
Cl.O=C(O)C1=CCNCC1 [Isoguvacine hydrochloride]	106	108	106 (inactive)	98.2 (inactive)
O=c1cc(-c2ccc(O)c(O)c2)oc2cc(O)cc(O)c12 [Luteolin]	74.6 ± 15	62.6 ± 57	124 (active)	120 (inactive)
CCCCCCCCC=CCC=CCC=CCCCC(=O)NCCO [Mead ethanolamide]	104	95.8	108 (inactive)	96.2 (inactive)
COc1ccc(-c2cc3c(C)nc(N)nc3n(C3CCC(OCCO)CC3)c2=O)cn1 (stereo unspecified)	35	51	97.8 (inactive)	191 (active)
